# hgDAF-12 ag: agonists of H. glycines DAF-12 nuclear receptor; activation, % at 6.8 µM; 1.8% of 370,000 active; HEK293 GAL4-hgDAF12 UAS-luciferase reporter, agonist luminescence; normalized to butyrate control;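 active = activation above a cutoff set at the mean of all screened compounds plus 3 SD, cut at about 10% in these data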;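 also: 0% = DMSO wells and 100% = sodium butyrate wells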
# DAX1 inh-1: NR0B1 (DAX1) inhibition; P51843; HEK293 Gal4-DAX1 luciferase reporter, luminescence; inhibition, % at 6.75 µM; 0.99% of 340,000 active; AID 504766;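 active = inhibition above the mean over all tested compounds plus 3 SD, cut at about 4.2% in these data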;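 also: 0% = DAX1-transfected cells with DMSO and 100% = empty-vector control cells with DMSO; inhibition shows as a rise in luminescence from relieved DAX1 repression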
# DAX1 inh-2: DAX1 (NR0B1) inhibition, primary screen; HEK293T StAR-luciferase reporter, SF-1/DAX-1 repression relief; inhibition, % at 6.8 µM; 1.1% of 370,000 active; AID 652010;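 active = inhibition above the mean over all tested compounds plus 3 SD, cut at about 3.6% in these data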;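 also: 0% = DAX-1 cells with DMSO and 100% = cells lacking DAX-1 with DMSO; higher inhibition means more luminescence from relief of DAX-1 repression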
# ssDAF12 agonist: S. stercoralis DAF-12 activation, primary screen; HEK293 ssDAF-12/GRIP1 lit1-tk-luc reporter, luminescence; % of 3 µM dafachronic acid response; activation, % at 6.8 µM; 1% of 370,000 active; AID 652126;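 active = activation above the mean over all tested compounds plus 3 SD, cut at about 0.9% in these data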;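 also: 0% = DMSO-only wells and 100% = 3 µM delta7-dafachronic acid wells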
# hcDAF-12 act: H. contortus DAF-12 activation, primary screen | HEK293 hcDAF-12 lit1-tk-luc reporter, luminescence; 0% DMSO, 100% Δ7-dafachronic acid | activation, % at 6.8 µM | 1.4% of 370,000 active | AID 652067;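 active = activation above the mean of all tested compounds plus 3 SD, cut at about 5.5% in these data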;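 also: 100% = response to 3 µM Δ7-dafachronic acid high control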
# DAX1 conf: confirmation of human DAX1 (NR0B1) inhibitors | HEK293T StAR-promoter luciferase reporter, SF-1/DAX-1 repression | 87% of 2,400 active | inhibition, % at 6.8 µM | shares compounds with DAX1 inh-2;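 active = inhibition above the average of every tested compound plus 3 SD, cut at about 3.8% in these data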;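 also: 0% = DAX-1 cells with DMSO and 100% = no DAX-1 control cells with DMSO; active compounds raise luminescence by relieving repression of the StAR reporter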
# Target sequence (P51843 whole entry, looked up): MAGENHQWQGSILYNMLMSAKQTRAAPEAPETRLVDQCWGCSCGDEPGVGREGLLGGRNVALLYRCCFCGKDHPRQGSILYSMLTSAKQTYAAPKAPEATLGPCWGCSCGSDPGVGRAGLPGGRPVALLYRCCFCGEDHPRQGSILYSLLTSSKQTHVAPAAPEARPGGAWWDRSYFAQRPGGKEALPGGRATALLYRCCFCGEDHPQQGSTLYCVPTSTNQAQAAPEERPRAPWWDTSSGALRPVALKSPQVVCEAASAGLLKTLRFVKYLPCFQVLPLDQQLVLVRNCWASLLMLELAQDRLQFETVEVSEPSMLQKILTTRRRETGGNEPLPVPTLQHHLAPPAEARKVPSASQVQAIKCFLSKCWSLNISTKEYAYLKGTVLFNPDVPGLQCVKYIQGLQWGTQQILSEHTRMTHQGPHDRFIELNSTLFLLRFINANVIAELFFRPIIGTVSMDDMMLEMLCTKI
# SF1 AF2mut Luc: nonselective inhibitor or artifact in SF-1 mutant DAX1 counter-screen; 78% of 2,400 active; HEK293 StAR-luciferase, SF-1 AF2 mutant, luminescence; inhibition, % at 6.8 µM; shares compounds with DAX1 inh-2;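 active = inhibition above the mean of all tested compounds plus 3 SD, cut at about 3% in these data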;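 also: 0% = DAX-1 transfected cells with DMSO and 100% = cells without DAX-1 with DMSO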
# LXRb hcDAF ctr: LXR-beta agonism as hcDAF-12 counter-screen; HEK293 Gal4-LXR tk-luc reporter, luminescence, 24 h; normalized: DMSO 0%, positive control 100%; activation, % at 6.8 µM; 3,400 tested, under 10 active; shares compounds with hcDAF-12 act;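 active = mean percent activation of the reporter above a cutoff set as the average over tested compounds plus their standard deviation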
# hcDAF12 conf: confirmation of H. contortus DAF-12 agonists; shares compounds with hcDAF-12 act; HEK293 hcDAF-12 lit1-tk-luc reporter, luminescence; % of Δ7-dafachronic acid response; activation, % at 6.8 µM; 61% of 3,400 active;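 active = mean activation across triplicate tests above the threshold derived from the earlier primary screen, cut at about 5.5% in these data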;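 also: 0% = DMSO only wells and 100% = 3 µM Δ7-dafachronic acid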
# hgDAF12 conf: confirmation of H. glycines DAF-12 agonists; shares compounds with hgDAF-12 ag; HEK293 GAL4-hgDAF12 luciferase reporter, agonist mode; percent of butyrate response; activation, % at 6.8 µM; 80% of 3,300 active; AID 743050;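 active = mean activation over triplicate wells above the hit cutoff derived from the earlier primary screen, cut at about 11% in these data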;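 also: 0% = DMSO low control and 100% = 2 mM sodium butyrate high control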
# LXRb DAF12 ctr: counter-screen for DAF-12 agonists: agonists of human LXR-beta | AID 743051 | activation, % at 6.8 µM | HEK293 Gal4-LXR luciferase reporter, 24 h | 3,300 tested, under 10 active | shares compounds with hgDAF-12 ag;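 active = mean activation of the triplicate above a set limit carried over from the primary screen, none filed active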
# An asterisk follows results filed as active; . = no result shown. An excerpt weighted towards active compounds, which were near 4.1% of everything screened.
SMILES,hgDAF-12 ag,DAX1 inh-1,DAX1 inh-2,ssDAF12 agonist,hcDAF-12 act,DAX1 conf,SF1 AF2mut Luc,LXRb hcDAF ctr,hcDAF12 conf,hgDAF12 conf,LXRb DAF12 ctr
O=S(=O)(c1cccs1)N1CCC2(CC1)OCCN2S(=O)(=O)c1ccccc1,1,-2,0,-1,0,.,.,.,.,.,.
C=C(C)Cn1c(SCC(=O)N/N=C(\C)c2ccc([N+](=O)[O-])cc2)nnc1-c1ccc(Br)cc1,-1,.,1,-1,1,.,.,.,.,.,.
Cc1cc(C)n2nc(-c3ccc(F)cc3)cc2n1,18*,3,6.6*,2.9*,9.5*,13*,8.5*,1,12*,18*,1
CN(C(=O)CSc1nnc(NC2CCCCC2)s1)C1CCS(=O)(=O)C1 (stereo unspecified),-1,0,0,-1,-2,.,.,.,.,.,.
COc1ccc2oc3cc(NCCN(C)C)ccc3c(=O)c2c1,43*,.,16*,2.2*,9.2*,22*,13*,2,8.4*,42*,1
C(=N\N=C\c1cccnc1)/c1cccnc1,.,0,.,.,.,.,.,.,.,.,.
O=C(Nc1cccc2ccccc12)OC[C@@H]1CSCCS(=O)(=O)N1,0,.,1,0,2,.,.,.,.,.,.
CCCCN1C[C@H](C)[C@@H](CC(=O)NC)C1=O,-3,0,0,-1,2,.,.,.,.,.,.
CCCCc1c(-c2ccccc2OC)ncn1Cc1cccc(OC)c1,-3,.,-1,-1,-2,.,.,.,.,.,.
COc1cc2c(cc1OC)C(c1ccc3c(c1)Cc1ccccc1-3)OC(=O)C2 (stereo unspecified),0,.,1,-1,-3,.,.,.,.,.,.
Cc1ccc(C(=O)C(C)OC(=O)c2ccccc2[N+](=O)[O-])cc1 (stereo unspecified),18*,1,6.1*,0,4,15*,9.8*,.,.,15*,1
COc1ccc(NC(=O)C(CCCCNC(=O)OC(C)(C)C)NC2(C(=O)NCCc3c[nH]c4ccccc34)CCCCC2)cc1 (stereo unspecified),-3,.,.,-2,-1,.,.,.,.,.,.
CCCc1cc(C(=O)Nc2ccc(C)cc2)no1,17*,1,5.2*,1,6.2*,8.7*,7.3*,.,.,13*,1
Cc1cccc(C2Nc3ccccc3C(=O)N2c2ccccc2)n1 (stereo unspecified),2,1,0,-1,1,.,.,.,.,.,.
COc1cccc(NC(=O)Nc2ccc3c(c2)nc(C)n3C)c1,20*,-2,4.7*,0,5.7*,12*,7.8*,.,.,15*,1
O=C(/C=C/c1ccccc1)Nc1scc(-c2ccccc2)c1C(=O)O,15*,3,5.1*,0,4,8.9*,8.6*,.,.,11*,1
CCc1ccc(NC(=O)c2cc(C)on2)cc1,13*,1,5.8*,-1,7.8*,11*,4.9*,1,6.8*,13*,1
CC(=O)N1CCc2c(sc(NC(=O)C3CC3)c2-c2nc3ccccc3s2)C1,1,1,-3,-1,-1,.,.,.,.,.,.
CCN1Cc2cc(OC)ccc2-c2ccccc2S1(=O)=O,-3,-1,-1,0,-1,.,.,.,.,.,.
COc1ccccc1OCC(=O)Nc1ncc(C)s1,17*,1,10*,0,5,8.5*,6.7*,.,.,15*,1
CC(C)c1ccc(NC(=O)c2csnn2)cc1,13*,0,4.7*,1.1*,5,12*,6.6*,.,.,13*,1
